One experiment deals with CRL-7250. The experiment in a line: Cytotoxic Profiling of Annotated Libraries Using Quantitative High-Throughput Screening (AID 1296008). For max response: % is set by controls: 0 for no effect and ±100 for the full control effect. Note: nearly all actives have a fitted effect of over 60% in size. The note with it: Five cell lines viability, CellTiter-Glo ATP luminescence, 48-72 h; max response: stronger effect = lower value. An outline of the steps:
(§1)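 Compounds were pin-transferred onto cells and incubated 48 or 72 hr at 37 degree Celsius, 95% humidity. CellTiter-Glo was added, plates sat 10 min at room temperature, then ATP-coupled luminescence was imaged as the viability read-out.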
Background: In ATP-based viability assays light output follows the ATP content of the culture.

A further experiment deals with HEK293. Described as above. The conditions noted are these: Five cell lines viability, CellTiter-Glo ATP luminescence, 48-72 h; max response: stronger effect = lower value. An outline of the steps: as §1
The subject of experiment [1] is HaCat. The description is as above. The conditions noted are these: Five cell lines viability, CellTiter-Glo ATP luminescence, 48-72 h; max response: stronger effect = lower value. An outline of the steps: as §1
Experiment [2] has as its system NIH3T3. The description is as above. The conditions noted are these: Five cell lines viability, CellTiter-Glo ATP luminescence, 48-72 h; max response: stronger effect = lower value. An outline of the steps: as §1
Experiment [3] deals with HACAT. Description: qHTS assay to identify novel small-molecules to repurpose for Merkel cell carcinoma treatment (AID 1296009). Note: nearly all actives have a fitted effect of over 60% in size. The conditions noted are these: MCC and control cell lines, CellTiter-Glo viability, 72 h; at 44.8 µM (top of the series) unless noted. The procedure, abridged: (§2)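 Cells exposed to NPC (8-point) and MIPE (11-point) compound dilutions for 72 hr at 37 degree celsius; viability read by CellTiter-Glo luminescence, normalized to no-cell and DMSO in-plate controls.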
On the technique in general: Quantitative high-throughput screening tests each substance at several concentrations.

A further experiment concerns HEK293T. The experiment is described as above. The note with it: MCC and control cell lines, CellTiter-Glo viability, 72 h; at 44.8 µM (top of the series) unless noted. The procedure, abridged:
as §2

Another experiment deals with MCC-13. Described as above. The note with it: MCC and control cell lines, CellTiter-Glo viability, 72 h; series mostly up to 46 µM. An outline of the steps:
as §2

The next experiment concerns MCC-26. The experiment is described as above. The conditions noted are these: MCC and control cell lines, CellTiter-Glo viability, 72 h; series mostly up to 46 µM. An outline of the steps:
as §2

In another experiment the test system is MKL-1. The description is as above. The note with it: MCC and control cell lines, CellTiter-Glo viability, 72 h; series mostly up to 46 µM. The procedure, abridged:
as §2

A further experiment deals with MKL-2. The experiment is described as above. The note with it: MCC and control cell lines, CellTiter-Glo viability, 72 h; series mostly up to 46 µM. The procedure, abridged:
as §2

The next experiment concerns UISO. Described as above. The note with it: MCC and control cell lines, CellTiter-Glo viability, 72 h; series mostly up to 46 µM. The procedure, abridged: as §2
The test system of the next experiment is WaGa. The experiment is described as above. The conditions noted are these: MCC and control cell lines, CellTiter-Glo viability, 72 h; series mostly up to 46 µM. An outline of the steps:
as §2

The next experiment deals with C33A. Description: Primary qHTS to identify gynecologic anti-cancer compounds using libraries of approved drugs and bioactive compounds (AID 1345084). Note: % is set by controls: 0 for no effect and ±100 for the full control effect; nearly all actives have a fitted effect of over 55% in size. The note with it: Gynecologic cancer cell panel viability, ATPlite luminescence, 48 h; series mostly up to 57.5 µM. The procedure, abridged: (§3)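 Luminescence from the ATPlite ATP-monitoring reagent indicates viable cell number; lower signal means cytotoxicity. Cells received compound 16 h after seeding and were exposed for 48 h across five concentrations.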

The test system of a further experiment is CAOV3. The description is as above. The conditions noted are these: Gynecologic cancer cell panel viability, ATPlite luminescence, 48 h; series mostly up to 57.5 µM. The procedure, abridged: as §3
Another experiment has as its system CASKI. Described as above. The conditions noted are these: Gynecologic cancer cell panel viability, ATPlite luminescence, 48 h; series mostly up to 57.5 µM. The procedure, abridged:
as §3

The next experiment relates to Es-2. Described as above. The conditions noted are these: Gynecologic cancer cell panel viability, ATPlite luminescence, 48 h; series mostly up to 57.5 µM. The procedure, abridged: as §3
The subject of another experiment is TAB165. Description: qHTS profiling for inhibitors of Plasmodium falciparum proliferation (AID 504749). Note: nearly all actives have a fitted effect of over 60% in size. Note: potency is the fitted concentration of half-maximal effect. The conditions noted are these: P. falciparum in erythrocytes, SYBR Green DNA, 72 h; series mostly up to 28.7 µM. An outline of the steps: (§4)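 P. falciparum-infected erythrocytes (0.3% parasitemia, 2.5% hematocrit final) were exposed to compounds for 72 h at 37 C in 5% CO2, then lysed with SYBR Green buffer overnight at room temperature; parasite DNA fluorescence was normalized to artemisinin and DMSO controls.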

Another experiment deals with W2. The description is as above. The note with it: P. falciparum in erythrocytes, SYBR Green DNA, 72 h; series mostly up to 28.7 µM. An outline of the steps:
as §4

Experiment [4] deals with NIH3T3. The experiment in a line: qHTS assay to identify novel small-molecules to repurpose for Merkel cell carcinoma treatment (AID 1296009). Note: nearly all actives have a fitted effect of over 60% in size. The conditions noted are these: MCC and control cell lines, CellTiter-Glo viability, 72 h; at 44.8 µM (top of the series) unless noted. An outline of the steps:
as §2

We go through 6 compounds from PubChem BioAssay (NCATS).

Values joined by “and” are separate entries in the source; they are usually repeats but may differ in a detail not shown here. Equal values may be shown once. Inconclusive results are not listed. Unmarked numbers belong to inactive results. Active and inactive are the calls of the source. Calls come from the whole dose curve; as a rule, active = well fitted curve in the direction sought with a large enough effect; inconclusive = small, poorly fitted or top-dose-only effect, or another doubt; inactive = no such curve, though single readings can be large; an effect the other way counts as inactive or inconclusive.

Consider `N[C@H]1C(O)O[C@H](CO)[C@@H](O)[C@@H]1O` (stereo partly specified), for which the max response in the experiment with CRL-7250 is -7.05%; with NIH3T3 [2], -13.4%. In addition, the outcome in the experiment with HEK293, in the experiment on HaCat [1], in the experiment on HACAT [3] and in the experiment with HEK293T was inactive. In addition, the Potency result in the experiment with MCC-13, in the experiment on MCC-26, in the experiment on MKL-1, in the experiment on MKL-2, in the experiment on UISO and in the experiment on WaGa was “inactive” throughout. Also, the Potency result with C33A, in the experiment with CAOV3, in the experiment on CASKI and in the experiment with Es-2 was “inactive” in each case.
For the compound `CCCCN1CCCC[C@H]1C(=O)Nc1c(C)cccc1C`, the Potency entry in the experiment on TAB165, in the experiment with MCC-13, with MCC-26, in the experiment with MKL-1, in the experiment on MKL-2 and with UISO was “inactive” each time. Besides, the Potency entry in the experiment on WaGa, in the experiment with C33A, in the experiment on CAOV3, in the experiment on CASKI and in the experiment on Es-2 was “inactive” throughout. Further, in the experiment with W2, the Potency was 6.75 µM (active). For the same compound, the max response in the experiment on CRL-7250 is 2.72% and -2.26%; with HEK293 it was -17.3% and -9.85%; with HaCat [1], -56.1%; in the experiment with NIH3T3 [2], -0.105% and -0.406%.
In the case of `CN(C)CC[C@@H](c1ccc(Cl)cc1)c1ccccn1`, the max response is 4.72% in the experiment with CRL-7250, -2.7% in the experiment on HEK293 and 0.999% with HaCat [1]. The result in the experiment on NIH3T3 [2] and with NIH3T3 [4] was inactive. Further, the Potency result in the experiment on MCC-13, with MCC-26, with MKL-1, in the experiment with MKL-2, in the experiment with UISO and with WaGa was “inactive” in each case. For the same compound, the Potency entry in the experiment with C33A, in the experiment on CAOV3, in the experiment on CASKI and in the experiment on Es-2 was “inactive” throughout.
Take `C[C@@H](O)[C@H](N)C(=O)O`: the max response in the experiment on CRL-7250 was -2.34%; in the experiment on NIH3T3 [2], -1.06%. Besides, the compound was classed as inactive in the experiment on HEK293 and in the experiment with HaCat [1]. In addition, the outcome in the experiment with HACAT [3] and in the experiment with HEK293T was “inactive [at 17.4 µM]” throughout. Moreover, the Potency result in the experiment with MCC-13, with MKL-1, in the experiment with MKL-2, with UISO, with WaGa and in the experiment on C33A was “inactive” in each case. Moreover, the Potency result with CASKI and in the experiment with Es-2 was “inactive” each time.
With `CCC(=O)c1ccc(O)cc1`, the Potency entry in the experiment on TAB165, in the experiment on W2, in the experiment with MCC-13, with MCC-26, in the experiment on MKL-1 and in the experiment with MKL-2 was “inactive” each time. Moreover, the Potency entry in the experiment on UISO, in the experiment on WaGa, in the experiment with C33A, in the experiment on CASKI and in the experiment with Es-2 was “inactive” throughout. Further, the max response in the experiment with CRL-7250 was 4.24%. The outcome in the experiment with HEK293, in the experiment with HaCat [1], in the experiment with NIH3T3 [2], in the experiment on HACAT [3], with HEK293T and in the experiment with NIH3T3 [4] was inactive.
Take `Cc1ccc(C(C)C)cc2c(C)ccc1-2`: the Potency result in the experiment with TAB165, in the experiment with MCC-13, in the experiment on MCC-26, in the experiment on MKL-1, in the experiment with MKL-2 and with UISO was “inactive” each time. The Potency entry in the experiment with WaGa, in the experiment on C33A, in the experiment with CAOV3, with CASKI and in the experiment with Es-2 was “inactive” in each case. The max response in the experiment on CRL-7250 was 3.16%; with HaCat [1] it was -2.06%. Besides, the compound was classed as inactive with HEK293, in the experiment on NIH3T3 [2], with HEK293T and with NIH3T3 [4].
